# According to PubChem BioAssay (Tox21):
# Records with an inconclusive call do not appear. A call without a number means that no potency is given here. Values without a mark were called inactive. Activity calls are given as the source filed them. Calls come from the whole dose curve; as a rule, active = well fitted activation curve with a large enough effect in the repeat runs; inconclusive = weak or mixed curves; inactive = flat fitted curve, though single readings scatter.
# Experiment: A CellTox Green Cytotoxicity Assay to monitor cytotoxicity in HepG2 cells - 24 hour (AID 1224878); note: nearly all actives have a fitted effect of over 45% in size
# Conditions: CellTox Green fluorescence; series mostly up to 76.8 µM
# Description: National Center for Advancing Translational Sciences [NCATS]
# NIH Chemical Genomics Center [NCGC]
# U.S. Environmental Protection Agency [EPA]
# National Institutes of Environmental Health Sciences [NIEHS]
# National Toxicology Program [NTP]
# Cell-based models are critical for drug discovery. Determining the natural cytotoxic effects resulting from test compounds is an essential research activity. A CellTox Green Cytotoxicity Assay to monitor cytotoxicity in real time of continues cell culture during 40 hours of the compound treatment was used to screen Tox21 10K library compounds in HepG2 cells. CellTox Green Cytotoxicity Assay is a nonlytic, homogeneous, biofluorescent method to measure cytotoxicity in cell culture after experimental manipulation. The assay system uses a proprietary asymmetric cyanine dye that is excluded from viable cells but preferentially stains the dead cell's DNA. […] Viable cells produce no appreciable increases in fluorescence. Therefore, the fluorescence signal produced by the binding interaction with dead cell DNA is proportional to cytotoxicity.
# The mixture of HepG2 cell suspension and reagents were dispensed at 600cells/6 ul/well in 1536-well tissue culture treated black solid bottom plates using a Multidrop dispenser. After the assay plates were incubated at a 37 C/5% CO2 incubator for 5 hours, 23 nL of compounds dissolved in DMSO, positive and negative controls was transferred to the assay plate by a pintool work station. The plates were incubated at 37 C for 40 hours. The fluorescence intensity were measured at 0h, 8h, 16h, 24h, 32h and 40h time points using ViewLux plate reader during compound treatment.
# Potency is the fitted concentration of half-maximal effect.
SMILES,Potency,cytotoxicity
O=C(O)c1ccc2cc(O)ccc2c1,inactive,–
O=C(O)c1cc(C(=O)O)c(C(=O)O)cc1C(=O)O,inactive,–
CC(Cc1ccccc1)(NC(=O)CN)c1ccccc1 (stereo not given),inactive,–
CCOC(C)OCC,inactive,–
CC(=O)CC/C=C(\C)CC/C=C(\C)CC/C=C(\C)CCC=C(C)C,inactive,–
C=Cc1ccc(C=C)cc1,inactive,–
O=C(OCCCCCOC(=O)c1ccccc1)c1ccccc1,inactive,–
O=c1c2ccccc2oc2ccccc12,inactive,–
CCCCCO,inactive,–
CCCCCCC/C=C/C=O,inactive,–
SCCOCCOCCS,inactive,–
CC1(C)CC(O)CC(C)(C)N1[O],inactive,–
CNc1ccccc1,inactive,–
C=CC(=O)NC(C)(C)C,inactive,–
CCc1cnc(C(=O)O)c(C(=O)O)c1,inactive,–
CC1(C)CC(=O)CC(C)(C)N1,inactive,–
CO[C@@H]1[C@@H](O[C@@H]2O[C@H](C)[C@@H](O[C@H]3C[C@@](C)(O)[C@@H](O)[C@H](C)O3)[C@H](N(C)C)[C@H]2O)[C@@H](CC=O)C[C@@H](C)[C@@H](O[C@@H]2CC[C@H](N(C)C)[C@@H](C)O2)/C=C/C=C/C[C@@H](C)OC(=O)C[C@H]1OC(C)=O,inactive,–
Cc1ccccc1CCO,inactive,–
Clc1nc2ccccc2nc1Cl,inactive,–
COc1ccnc2c1CCCCC2S(=O)c1nc2ccccc2[nH]1 (stereo not given),inactive,–

SMILES,Potency,cytotoxicity
CCCCCCCCCC(C)C=O (stereo not given),24.5 µM (active),–
N#C[C@@H]1CC(F)(F)CN1C(=O)CNC1CC2CCC(C1)N2c1ncccn1 (stereo not given in full),inactive,–
CCCCCCCCCCCCCCCCCCCl,–,-10.6% [at 6.97 µM]
CC(CN=Cc1ccccc1O)N=Cc1ccccc1O (stereo not given),inactive,–
C[C@@H](O)[C@H]1C(=O)N2C(C(=O)O)=C(S[C@@H]3CN[C@H](CNS(N)(=O)=O)C3)[C@H](C)[C@H]12,inactive,–
Nc1ccc(-c2ccc(F)cc2)cc1,inactive,–
CC(C)(C)N,inactive,–
Cc1c(Nc2ncccc2C(=O)O)cccc1C(F)(F)F,inactive,–
Cc1cc(N)n(-c2ccccc2)n1,inactive,–
Nc1ccc(F)cc1F,inactive,–
CCC1=C(C)CN(C(=O)NCCc2ccc(S(=O)(=O)NC(=O)NC3CCC(C)CC3)cc2)C1=O (stereo not given),inactive,–
O=[N+]([O-])c1ccc(Cl)cc1Cl,inactive,–
O=C(O)c1ccc2c(c1)nc(C(=O)NC1CCN(C3CC3)CC1)n2Cc1cc(-c2ccc(Cl)s2)on1,–,-2.25% [at 15.8 µM]
O=[N+]([O-])c1ccccc1CCO,inactive,–
O=C(C1CCCCC1)N1CC(=O)N2CCCc3ccccc3C2C1 (stereo not given),inactive,–
O=C(Nc1ccc2c(c1)Cc1ccccc1-2)C(F)(F)F,inactive,–
COc1cc(CNC(=O)CCCC/C=C/C(C)C)ccc1O,inactive,–
Cc1cc(C)n(CO)n1,inactive,–
CCC(=O)O[C@@H]1C[C@H]2CC[C@]1(C)C2(C)C,inactive,–
CCCC1CCOC(C)S1 (stereo not given),inactive,–
